From PubChem BioAssay (Tox21)
Results filed as inconclusive are left out. Active and inactive are the calls of the source. Unless noted, calls follow the shape of the dose curve; as a rule, active = well fitted curve in the direction sought with a large enough effect in the repeat runs; inconclusive = weak or mixed curves; inactive = no such curve, though single readings can be large; an effect the other way counts as inactive or inconclusive.

What was measured:
[1] = target: Thyrotropin-releasing hormone receptor (Homo sapiens) (UniProt P34981); assay: qHTS assay to identify small molecule agonists of the thyrotropin-releasing hormone receptor (TRHR) signaling pathway (AID 1346891; calls by dose curve; also: series mostly up to about 58 µM)
Outline: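 Intracellular calcium rise, read as fluorescence every second for 3 min, served as the agonist signal in dye-loaded HEK293 cells expressing TRHR; each compound ran at 15 concentrations in triplicate.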

[2] = Human pregnane X receptor (PXR) small molecule agonists, qHTS cell viability counter screen (AID 1346977); also: nearly all actives have a fitted effect of over 50% in size; also: potency is read from the fitted curve at half-maximal effect
Outline: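 PXR-Luc HepG2, 2,000 cells/well, 5% charcoal-stripped FBS; 5hr settle; cpd 24hr, 37C/5% CO2; CellTiter-Fluor at 23hr, read 1hr later (fluorescence).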

[3] = Caspase-3/7 induction in HepG2 cells by small molecules, qHTS assay (AID 1346978); also: nearly all actives have a fitted effect of over 15% in size
Outline: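 Wild-type HepG2 cells, 2,000/well, settled 5 hr at 37 C and 5% CO2, then compound-treated for 17 hr; caspase-3/7 activity read by luminescent Caspase-Glo 3/7 after 30 min at room temperature.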

[4] = Caspase-3/7 induction in CHO-K1 cells by small molecules, qHTS assay (AID 1346980); also: nearly all actives have a fitted effect of over 15% in size
Outline: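 Wild-type CHO-K1 cells exposed to compounds for 17hr at 37 C, 5% CO2. Caspase-3/7 activity then measured by Caspase-Glo 3/7 luminescence after 30min at room temperature.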

[5] = Caspase-3/7 induction in HepG2 cells by small molecules, qHTS cell viability counter screen (AID 1346981); also: nearly all actives have a fitted effect of over 30% in size; also: potency is read from the fitted curve at half-maximal effect; as to activity change, negative = cytotoxicity: series mostly up to about 92 µM
Outline: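 HepG2, WT, 2,000 cells/well; 5 hr pre-incubation 37 C/5% CO2; compound pin-transferred from DMSO; 16 hr exposure; CellTiter-Fluor, 1 hr; fluorescence read.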

[6] = target: Nuclear receptor subfamily 1 group I member 2 (Rattus norvegicus) (UniProt Q9R1A7); assay: Rat pregnane X receptor (rPXR) activation by small molecules, qHTS assay (AID 1346983); conditions: rPXR luciferase reporter cells, One-Glo luminescence, 24 h; max activation: active compounds read high; also: nearly all actives have a fitted effect of over 20% in size
Outline: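 Cell-based rPXR activation assay: rPXR cells, 2,000 per well, rested 5hr at 37 C, then exposed to compounds in DMSO for 24 hr at 37 C. Luciferase activity read by One-Glo luminescence after 30 min at room temperature.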

[7] = target: Cytochrome P450 2D6 (Homo sapiens) (UniProt P10635); assay: Cytochrome P450 Family 2 Subfamily D Member 6 (CYP2D6) small molecule antagonists: luciferase reporter qHTS assay (AID 1671196); also: nearly all actives have a fitted effect of over 50% in size; also: potency is read from the fitted curve at half-maximal effect; as to activity change, negative = inhibition: series mostly up to about 120 µM
Outline: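 Read-out is luminescence from luciferin formed by CYP2D6 turnover of a proluciferin substrate, recorded as relative luminescence units. Reactions ran 1 h at room temperature after NADPH regeneration solution was added.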

[8] = target: Cytochrome P450 2C9 (Homo sapiens) (UniProt P11712); assay: Cytochrome P450 Family 2 Subfamily C Member 9 (CYP2C9) small molecule antagonists: luciferase reporter qHTS assay (AID 1671198); also: nearly all actives have a fitted effect of over 50% in size; also: potency is read from the fitted curve at half-maximal effect; as to activity change, negative = inhibition: series mostly up to about 120 µM
Outline: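 P450-Glo proluciferin substrate with CYP2C9 enzyme; 10 min RT preincubation, then NADPH regeneration 1 h at 37C; luciferin detection reagent 20 min RT, luminescence in relative luminescence units.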

[9] = target: Cytochrome P450 1A2 (Homo sapiens) (UniProt P05177); assay: Cytochrome P450 Family 1 Subfamily A Member 2 (CYP1A2) small molecule antagonists: luciferase reporter qHTS assay (AID 1671199); also: nearly all actives have a fitted effect of over 50% in size; also: potency is read from the fitted curve at half-maximal effect; as to activity change, negative = inhibition: series mostly up to about 120 µM
Outline: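 P450-Glo CYP1A2, 1536-well qHTS: enzyme/proluciferin substrate + cpd (DMSO), 10 min RT; NADPH regen, 1 h RT; detection reagent, 20 min; luminescence, RLU.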

[10] = Caspase-3/7 induction in CHO-K1 cells by small molecules, qHTS cell viability counter screen (AID 1346979); also: nearly all actives have a fitted effect of over 35% in size; also: potency is read from the fitted curve at half-maximal effect
Outline: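 Cells (CHO-K1, wild type) are plated at 1,500 per well and incubated 5hr. Test compounds in DMSO are then pinned in, followed by 16hr at 37C and 5% CO2. Viability is read by CellTiter-Fluor fluorescence after 1hr.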

[11] = target: Nuclear receptor subfamily 1 group I member 2 (Homo sapiens) (UniProt O75469); assay: Human pregnane X receptor (PXR) activation by small molecules, qHTS assay (AID 1346985); also: nearly all actives have a fitted effect of over 40% in size
Outline: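 DPX-2 cells (HepG2 co-transfected with a PXR response element and a CYP3A4-promoter luciferase construct) were seeded at 2,000 per well, rested 5 hr at 37C, then exposed to DMSO-dissolved compounds for 24 hr. Activation was read as luciferase luminescence.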

[12] = target: Cytochrome P450 2C19 (Homo sapiens) (UniProt P33261); assay: Cytochrome P450 Family 2 Subfamily C Member 19 (CYP2C19) small molecule antagonists: luciferase reporter qHTS assay (AID 1671197); also: nearly all actives have a fitted effect of over 65% in size; also: potency is read from the fitted curve at half-maximal effect; as to activity change, negative = inhibition: series mostly up to about 120 µM
Outline: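 Relative luminescence units recorded 20 min after the detection reagent stopped a 1 h, 37C CYP2C19 reaction on proluciferin substrate, which was started by NADPH regeneration following 10 min room-temperature compound preincubation; ketoconazole positive control.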

[13] = target: Voltage-gated inwardly rectifying potassium channel KCNH2 (Homo sapiens) (UniProt Q12809); assay: Human Ether-a-go-go-Related Gene (hERG) channel small molecule antagonists: fluorescence cell-based qHTS assay (AID 1671200); also: nearly all actives have a fitted effect of over 50% in size; also: potency is read from the fitted curve at half-maximal effect;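 as to activity change, negative = inhibition: hERG-expressing U2OS cells given a thallium stimulus after FluxOR II dye loading; series mostly up to about 77 µM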
Outline: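 Channel function was assessed by thallium flux. Cells seeded the previous day and kept at 37 C took up FluxOR II dye over 1 h in the dark at room temperature, then sat another 10 min before stimulation.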

[14] = target: Nuclear receptor subfamily 1 group I member 2 (Homo sapiens) (UniProt O75469); assay: Human pregnane X receptor (PXR) small molecule agonists, qHTS assay (AID 1346982); also: nearly all actives have a fitted effect of over 35% in size; also: potency is read from the fitted curve at half-maximal effect
Outline: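 Luciferase signal from ONE-Glo (30 min, room temperature) measured activation of hPXR-driven CYP3A4 reporter expression in PXR-Luc HepG2 cells treated with compounds for 24 hr at 37 C.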

[15] = target: Cytochrome P450 3A4 (Homo sapiens) (UniProt P08684); assay: Cytochrome P450 Family 3 Subfamily A Member 4 (CYP3A4) small molecule antagonists: luciferase reporter qHTS assay (AID 1671201); also: nearly all actives have a fitted effect of over 50% in size; also: potency is read from the fitted curve at half-maximal effect; as to activity change, negative = inhibition: series mostly up to about 120 µM
Outline: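 Compounds in DMSO were pin-transferred onto CYP3A4 enzyme-substrate mix and held 10 min at room temperature. NADPH regenerating solution started the reaction for 1 h; luciferin detection reagent stopped it, and luminescence was read after 20 min.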

[16] = target: Nuclear receptor subfamily 1 group I member 2 (Homo sapiens) (UniProt O75469); assay: CYP3A4 induction through human pregnane X receptor (PXR) by small molecules, qHTS assay (AID 1346984); also: nearly all actives have a fitted effect of over 40% in size; also: potency is read from the fitted curve at half-maximal effect
Outline: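 Luminescence readout: luciferase signal after One-Glo (30 min, room temperature), following 3 h at 37C with 3uM final Luciferin-IPA P450 substrate. Cells were DPX-2 (HepG2, PXR/CYP3A4-luc co-transfected) dosed for 24 h.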
% is scaled to controls: 0 for no effect and ±100 for the full control effect.

Sequence of Thyrotropin-releasing hormone receptor (Homo sapiens) (P34981 whole entry, looked up): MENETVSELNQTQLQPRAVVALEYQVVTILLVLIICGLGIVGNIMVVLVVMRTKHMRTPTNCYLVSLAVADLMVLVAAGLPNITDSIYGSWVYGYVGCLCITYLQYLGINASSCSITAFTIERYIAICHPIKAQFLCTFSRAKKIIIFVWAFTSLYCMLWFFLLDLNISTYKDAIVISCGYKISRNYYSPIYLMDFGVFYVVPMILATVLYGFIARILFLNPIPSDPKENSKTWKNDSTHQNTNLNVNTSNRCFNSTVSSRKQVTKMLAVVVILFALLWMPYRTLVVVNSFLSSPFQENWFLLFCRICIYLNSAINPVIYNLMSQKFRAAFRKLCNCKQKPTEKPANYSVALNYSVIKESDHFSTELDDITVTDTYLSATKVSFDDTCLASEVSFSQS
Sequence of Voltage-gated inwardly rectifying potassium channel KCNH2 (Homo sapiens) (Q12809 whole entry, looked up): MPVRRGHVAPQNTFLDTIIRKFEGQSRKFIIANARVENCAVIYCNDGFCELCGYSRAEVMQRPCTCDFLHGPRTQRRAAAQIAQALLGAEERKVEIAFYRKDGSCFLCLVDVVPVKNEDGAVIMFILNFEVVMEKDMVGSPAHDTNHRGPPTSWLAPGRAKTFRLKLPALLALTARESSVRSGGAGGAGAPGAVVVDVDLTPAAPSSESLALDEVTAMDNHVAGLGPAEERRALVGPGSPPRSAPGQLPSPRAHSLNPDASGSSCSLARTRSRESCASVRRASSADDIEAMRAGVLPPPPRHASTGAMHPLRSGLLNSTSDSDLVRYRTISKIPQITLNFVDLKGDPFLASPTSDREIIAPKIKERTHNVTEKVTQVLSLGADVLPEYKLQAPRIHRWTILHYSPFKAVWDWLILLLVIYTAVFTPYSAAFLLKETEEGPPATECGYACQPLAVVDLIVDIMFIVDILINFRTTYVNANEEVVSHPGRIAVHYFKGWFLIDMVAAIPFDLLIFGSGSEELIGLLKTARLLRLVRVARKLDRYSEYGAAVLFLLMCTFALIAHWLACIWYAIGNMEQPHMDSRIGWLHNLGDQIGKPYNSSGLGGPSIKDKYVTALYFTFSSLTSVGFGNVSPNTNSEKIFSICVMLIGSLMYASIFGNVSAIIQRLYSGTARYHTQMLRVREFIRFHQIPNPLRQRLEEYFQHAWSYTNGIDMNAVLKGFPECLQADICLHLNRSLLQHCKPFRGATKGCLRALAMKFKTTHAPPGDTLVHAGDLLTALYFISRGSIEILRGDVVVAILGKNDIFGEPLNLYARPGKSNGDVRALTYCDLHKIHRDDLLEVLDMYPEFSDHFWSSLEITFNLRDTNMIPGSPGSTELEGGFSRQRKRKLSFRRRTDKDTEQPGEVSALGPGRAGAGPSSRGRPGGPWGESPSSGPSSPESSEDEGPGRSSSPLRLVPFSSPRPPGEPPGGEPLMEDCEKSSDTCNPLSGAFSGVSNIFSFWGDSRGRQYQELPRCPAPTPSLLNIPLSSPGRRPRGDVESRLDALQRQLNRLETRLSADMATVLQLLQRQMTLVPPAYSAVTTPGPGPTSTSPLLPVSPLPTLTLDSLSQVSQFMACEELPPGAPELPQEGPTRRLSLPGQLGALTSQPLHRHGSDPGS
Sequence of Nuclear receptor subfamily 1 group I member 2 (Homo sapiens) (O75469 whole entry, looked up): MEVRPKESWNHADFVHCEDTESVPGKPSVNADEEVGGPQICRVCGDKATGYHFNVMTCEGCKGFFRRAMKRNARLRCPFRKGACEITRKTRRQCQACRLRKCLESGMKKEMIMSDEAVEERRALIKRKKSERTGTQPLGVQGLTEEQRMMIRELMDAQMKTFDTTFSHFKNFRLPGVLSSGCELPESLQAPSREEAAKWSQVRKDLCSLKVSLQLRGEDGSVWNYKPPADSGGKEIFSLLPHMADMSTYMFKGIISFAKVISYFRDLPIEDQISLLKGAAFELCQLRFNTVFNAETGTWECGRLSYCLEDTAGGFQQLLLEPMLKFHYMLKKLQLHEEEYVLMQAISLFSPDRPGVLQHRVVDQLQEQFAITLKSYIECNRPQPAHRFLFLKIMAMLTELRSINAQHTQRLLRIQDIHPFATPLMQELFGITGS
Sequence of Cytochrome P450 2C9 (Homo sapiens) (P11712 whole entry, looked up): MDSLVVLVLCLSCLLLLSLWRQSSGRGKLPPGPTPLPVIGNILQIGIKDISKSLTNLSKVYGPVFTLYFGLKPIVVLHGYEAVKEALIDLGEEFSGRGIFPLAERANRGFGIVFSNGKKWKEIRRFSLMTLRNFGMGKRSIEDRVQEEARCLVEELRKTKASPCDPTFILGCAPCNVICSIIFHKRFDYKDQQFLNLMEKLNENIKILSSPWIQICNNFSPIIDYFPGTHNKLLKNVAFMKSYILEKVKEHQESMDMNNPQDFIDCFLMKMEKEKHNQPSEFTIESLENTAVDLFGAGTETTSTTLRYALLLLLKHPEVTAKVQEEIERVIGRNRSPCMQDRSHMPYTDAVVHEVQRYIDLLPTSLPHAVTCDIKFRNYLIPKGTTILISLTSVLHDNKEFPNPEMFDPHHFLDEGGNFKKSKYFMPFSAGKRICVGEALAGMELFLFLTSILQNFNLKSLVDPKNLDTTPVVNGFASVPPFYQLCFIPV
Sequence of Cytochrome P450 2C19 (Homo sapiens) (P33261 whole entry, looked up): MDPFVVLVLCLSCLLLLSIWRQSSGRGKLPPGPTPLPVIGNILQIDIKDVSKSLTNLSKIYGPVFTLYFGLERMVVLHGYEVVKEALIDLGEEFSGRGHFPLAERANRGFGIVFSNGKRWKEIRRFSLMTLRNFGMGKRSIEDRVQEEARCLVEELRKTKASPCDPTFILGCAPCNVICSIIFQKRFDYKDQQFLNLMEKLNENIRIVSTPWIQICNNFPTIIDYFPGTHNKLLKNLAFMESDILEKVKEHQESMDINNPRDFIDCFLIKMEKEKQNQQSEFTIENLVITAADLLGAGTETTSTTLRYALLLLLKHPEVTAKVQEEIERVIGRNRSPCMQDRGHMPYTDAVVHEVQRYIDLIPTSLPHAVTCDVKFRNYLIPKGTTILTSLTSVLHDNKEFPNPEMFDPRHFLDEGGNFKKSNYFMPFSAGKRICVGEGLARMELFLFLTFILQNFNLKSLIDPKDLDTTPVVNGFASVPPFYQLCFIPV
Sequence of Cytochrome P450 3A4 (Homo sapiens) (P08684 whole entry, looked up): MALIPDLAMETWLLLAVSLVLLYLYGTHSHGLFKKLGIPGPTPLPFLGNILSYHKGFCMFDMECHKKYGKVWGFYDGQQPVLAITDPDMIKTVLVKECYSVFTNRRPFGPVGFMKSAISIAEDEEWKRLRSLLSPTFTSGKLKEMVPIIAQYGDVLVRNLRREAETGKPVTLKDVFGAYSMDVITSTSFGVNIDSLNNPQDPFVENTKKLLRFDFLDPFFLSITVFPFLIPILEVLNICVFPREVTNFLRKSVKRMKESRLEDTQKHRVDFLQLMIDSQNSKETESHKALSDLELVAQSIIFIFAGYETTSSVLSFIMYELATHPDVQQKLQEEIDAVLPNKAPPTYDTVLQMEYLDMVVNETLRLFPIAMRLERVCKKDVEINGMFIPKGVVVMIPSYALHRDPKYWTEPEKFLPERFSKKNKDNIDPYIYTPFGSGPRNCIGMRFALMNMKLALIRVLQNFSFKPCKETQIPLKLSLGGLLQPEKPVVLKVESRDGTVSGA
Sequence of Nuclear receptor subfamily 1 group I member 2 (Rattus norvegicus) (Q9R1A7 whole entry, looked up): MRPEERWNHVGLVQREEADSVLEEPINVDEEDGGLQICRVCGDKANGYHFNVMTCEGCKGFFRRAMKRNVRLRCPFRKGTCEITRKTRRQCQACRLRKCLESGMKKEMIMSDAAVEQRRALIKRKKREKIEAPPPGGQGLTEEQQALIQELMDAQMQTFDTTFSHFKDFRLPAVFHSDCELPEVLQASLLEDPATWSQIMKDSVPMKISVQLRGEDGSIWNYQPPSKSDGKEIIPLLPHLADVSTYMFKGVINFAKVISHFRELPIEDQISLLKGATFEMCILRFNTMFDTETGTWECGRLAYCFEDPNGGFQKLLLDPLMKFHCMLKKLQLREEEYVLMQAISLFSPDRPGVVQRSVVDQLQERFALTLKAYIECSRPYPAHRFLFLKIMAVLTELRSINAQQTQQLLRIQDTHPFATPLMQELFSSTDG
Sequence of Cytochrome P450 1A2 (Homo sapiens) (P05177 whole entry, looked up): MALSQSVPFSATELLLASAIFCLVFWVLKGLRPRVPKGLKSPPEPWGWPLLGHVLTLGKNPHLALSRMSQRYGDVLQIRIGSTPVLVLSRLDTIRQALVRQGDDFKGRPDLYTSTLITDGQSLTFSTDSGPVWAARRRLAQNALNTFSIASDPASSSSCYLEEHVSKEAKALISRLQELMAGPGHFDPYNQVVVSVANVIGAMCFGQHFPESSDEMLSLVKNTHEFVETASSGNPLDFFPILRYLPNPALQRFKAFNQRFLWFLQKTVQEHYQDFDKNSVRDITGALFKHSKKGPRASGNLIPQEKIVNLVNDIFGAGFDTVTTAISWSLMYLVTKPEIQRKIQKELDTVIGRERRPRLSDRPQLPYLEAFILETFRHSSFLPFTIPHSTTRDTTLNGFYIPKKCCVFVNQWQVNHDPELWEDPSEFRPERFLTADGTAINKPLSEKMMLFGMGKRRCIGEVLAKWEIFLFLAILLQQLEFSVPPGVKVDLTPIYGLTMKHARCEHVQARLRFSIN
Sequence of Cytochrome P450 2D6 (Homo sapiens) (P10635 whole entry, looked up): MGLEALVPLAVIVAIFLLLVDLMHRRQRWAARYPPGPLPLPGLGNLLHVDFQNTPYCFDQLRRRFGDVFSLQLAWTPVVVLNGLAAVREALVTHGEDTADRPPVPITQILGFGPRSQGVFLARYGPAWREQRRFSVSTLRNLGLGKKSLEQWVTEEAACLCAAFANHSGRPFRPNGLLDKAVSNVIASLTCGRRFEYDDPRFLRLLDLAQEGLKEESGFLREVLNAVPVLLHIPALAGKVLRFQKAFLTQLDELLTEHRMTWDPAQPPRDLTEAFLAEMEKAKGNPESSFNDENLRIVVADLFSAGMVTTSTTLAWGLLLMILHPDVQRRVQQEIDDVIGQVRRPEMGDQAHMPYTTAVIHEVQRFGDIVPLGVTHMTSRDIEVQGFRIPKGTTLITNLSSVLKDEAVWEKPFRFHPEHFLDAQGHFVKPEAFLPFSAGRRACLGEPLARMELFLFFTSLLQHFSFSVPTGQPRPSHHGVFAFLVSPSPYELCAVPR

O=C(OCCOCCO)c1ccccc1Nc1cccc(C(F)(F)F)c1
inactive: Potency [1] | Potency [2] | Potency [3] | outcome [4] | Potency [5] | max activation [6] -0.0091% | Potency [7]
active: Potency [8] 17.4 µM | Potency [9] 12.3 µM

CN1CCN(CCCN2c3ccccc3Sc3ccc(S(=O)(=O)N(C)C)cc32)CC1
inactive: Potency [1] | outcome [4] | max activation [6] 4.5% | Potency [11] | Potency [12] | Potency [9]
active: Potency [2] 26.6 µM | Potency [10] 26.6 µM | Potency [5] 29.8 µM | Potency [7] 15.5 µM | Potency [13] 5.35 µM

COCC(O)CO (stereo not given)
inactive: Potency [1] | Potency [3] | Potency [10] | Potency [5] | Potency [14] | Potency [7] | Potency [12] | Potency [8] | Potency [9] | Potency [13] | Potency [15]

CCc1c2c(nc3ccc(OC(=O)N4CCC(N5CCCCC5)CC4)cc13)-c1cc3c(c(=O)n1C2)COC(=O)[C@]3(O)CC
inactive: Potency [1] | Potency [2] | Potency [10] | outcome [4] | Potency [14] | max activation [6] -2.7% | Potency [16] | Potency [11] | Potency [7] | Potency [12] | Potency [8] | Potency [9] | Potency [13] | Potency [15]

O=C(Nc1ccccc1)Nc1ccccc1
active: Potency [14] 4.88 µM | Potency [7] 28.4 µM | Potency [12] 4.5 µM | Potency [8] 22.6 µM | Potency [9] 17.9 µM
inactive: Potency [1] | Potency [2] | Potency [3] | outcome [4] | Potency [5] | Potency [13] | Potency [15]

Cc1nccn1-c1ccc(Sc2cccc(C3(C(N)=O)CCOCC3)c2)cc1
inactive: Potency [1] | Potency [3] | outcome [4]
active: Potency [10] 7.7 µM | Potency [14] 13.7 µM | Potency [7] 35.6 µM | Potency [12] 20 µM | Potency [8] 5.64 µM | Potency [15] 7.96 µM

Cc1cc(O)c2c(O)c3c(O)cccc3cc2c1
active: Potency [14] 11.9 µM | Potency [12] 4.36 µM | Potency [8] 4.9 µM
inactive: Potency [1] | Potency [2] | Potency [3] | outcome [4] | Potency [5] | Potency [7] | Potency [13]

CCCC(=O)O[C@]1(C(=O)COC(=O)CC)CC[C@H]2[C@@H]3CCC4=CC(=O)CC[C@]4(C)[C@H]3[C@@H](O)C[C@@]21C
inactive: activation [1] -0.132% [at 11.8 µM] | caspase activation [3] -2.33% [at 19 µM] | activity change, negative = cytotoxicity [10] 11.7% [at 19 µM] | activity change, negative = cytotoxicity [5] 3.19% [at 19 µM] | activation [14] -1.9% [at 19 µM] | activity change, negative = inhibition [7] -0.0142% [at 23.6 µM] | activity change, negative = inhibition [12] -11.3% [at 23.6 µM] | activity change, negative = inhibition [8] 11.6% [at 23.6 µM] | Potency [9] | activity change, negative = inhibition [13] 4.88% [at 15.8 µM] | activity change, negative = inhibition [15] 1.97% [at 23.6 µM]

CNC(=S)NC
inactive: Potency [1] | Potency [2] | Potency [3] | outcome [4] | Potency [5] | Potency [14] | Potency [12] | Potency [8] | Potency [13] | Potency [15]
active: Potency [9] 31.7 µM

CNCCCC1c2ccccc2C=Cc2ccccc21
inactive: Potency [1] | max activation [6] -3.85% | Potency [12] | Potency [8] | Potency [9]
active: Potency [2] 29.8 µM | Potency [10] 26.6 µM | Potency [16] 3.55 µM | Potency [7] 4.9 µM

CC1(C)C2=CCCC(C)(C)[C@]23CC[C@H]1C3
active: Potency [14] 54.5 µM | Potency [8] 79.6 µM | Potency [15] 35.6 µM
inactive: Potency [1] | Potency [3] | Potency [10] | outcome [4] | Potency [5] | Potency [7] | Potency [13]

CC#N
inactive: Potency [1] | Potency [3] | Potency [10] | outcome [4] | Potency [5] | Potency [14] | Potency [7] | Potency [12] | Potency [8] | Potency [9] | Potency [13] | Potency [15]

c1cnc2c(n1)CCCC2
inactive: Potency [1] | Potency [3] | Potency [10] | outcome [4] | Potency [5] | Potency [14] | Potency [7] | Potency [12] | Potency [8] | Potency [9] | Potency [15]
